# Source: PubChem BioAssay
# Lassa entry inh = inhibitors of Lassa virus binding or cell entry. Lassa virus pseudotype entry inhibition, cell reporter. Potency, µM (titrated, usually from 37.9 µM), for the others: at the highest dose activity change, negative = inhibition, actives largely listed as inhibitors. hit rate 1.2% among 300,000; calls by dose curve; tested in HEK293 cells; also: potency is read from the fitted curve at half-maximal effect; % is scaled to controls: 0 for no effect and ±100 for the full control effect; nearly all actives have a fitted effect of over 50% in size
# MARV entry inh = blocks Marburg virus binding to or entry into cells | Marburg virus pseudotyped entry inhibition, cell reporter | Potency, µM (highest dose often 37.8 µM), inactives show top-dose activity change, negative = inhibition, usual class: inhibitors | hit rate 1.8% among 300,000; calls by dose curve; tested in HEK293 cells; also: potency is read from the fitted curve at half-maximal effect; % is scaled to controls: 0 for no effect and ±100 for the full control effect
# Shiga inhibitor = Shiga toxin inhibition. Vero cells, Shiga toxin protein synthesis inhibition reporter. inhibition, % at 38.7 µM. hit rate 9.2% among 290,000. AID 2315; in the data active = inhibition mostly above about 28%, no sharp cut-off; inactive = mostly below about 43%; also: 0% is about no effect
# Pf growth 48h = inhibits P. falciparum growth in the first generation, 48 h; P. falciparum luciferase growth in erythrocytes, 48 h; Potency, µM (highest dose often 28.7 µM), for the others: at the top dose activity change, negative = inhibition, most hits filed as inhibitors; hit rate 5.9% among 310,000; also: potency is read from the fitted curve at half-maximal effect; % is scaled to controls: 0 for no effect and ±100 for the full control effect
#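 Luciferase-expressing P. falciparum in infected erythrocytes (2% hematocrit, 0.1% parasitemia final) in RPMI 1640/0.5% Albumax were exposed to compound for 48 hours at 37 C, 5% CO2; growth read as luminescence.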
# CHX counter = counter-screen hit for Shiga toxin inhibitors, cycloheximide | hit rate 12% among 300,000 | max response, % | cell reporter, cycloheximide protein synthesis inhibition counterscreen; in the data active = max response mostly above about 13%, no sharp cut-off; inactive = mostly below about 14%; also: read at 38.3 µM for the half of the compounds with a filed dose; 0% is about no effect
# Pf growth 96h = inhibits malaria parasite growth, 96 h. P. falciparum luciferase reporter growth, 96 h. Potency, µM (top dose mostly 28.7 µM), for inactives: top-dose activity change, negative = inhibition, most hits filed as inhibitors. hit rate 6.9% among 320,000; also: potency is read from the fitted curve at half-maximal effect; % is scaled to controls: 0 for no effect and ±100 for the full control effect
#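 96 h incubation, 37 C, 5% CO2, of luciferase-reporter P. falciparum-infected RBCs (2% hematocrit, 0.05% parasitemia final) with test compounds; endpoint luminescence.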
# Starred values were filed as active, the others as inactive; ? = inconclusive; · = no result shown; + = active, no number; [ ] = another dose, or the depositor's remark. Sampled rows, rich in hits. Any-hit rate of the full collection: about 19%. Unless noted, calls follow the shape of the dose curve; as a rule, active = well fitted inhibition curve with a large enough effect; inconclusive = small, poorly fitted or top-dose-only effect, or another doubt; inactive = no such curve, though single readings can be large or run the other way.
SMILES,Lassa entry inh,MARV entry inh,Shiga inhibitor,Pf growth 48h,CHX counter,Pf growth 96h
CN(C(=O)CN1C(=O)S/C(=C\c2ccccc2Cl)C1=O)C1CCS(=O)(=O)C1 (centres undefined),·,·,-1,13%,14,8%
CC1Cc2cc(S(=O)(=O)N3CCC(C(=O)NCc4ccco4)CC3)ccc2N1C(=O)C1CCC1 (centres undefined),?,13µM*,-2,9.3µM*,0,?
O=C(COC(=O)Cc1ccc([N+](=O)[O-])cc1)NCc1ccc2c(c1)OCO2,-3%,-2%,·,·,·,·
CN1CCc2c(C#N)c(N3CCOCC3)nc(NCC3CCCO3)c2C1 (centres undefined),·,·,8,?,1,?
O=C(Nc1ccc2c(c1)OCO2)c1ccc(Cl)c(S(=O)(=O)N2CCOCC2)c1,-14%,-24%,39*,?,16*,18%
CCn1cnc2sc(C(=O)Oc3cccc(C)c3)c(C)c2c1=O,6%[46.1 µM],?,79*,146%,29*,?
Cc1cc(N/N=C/c2cccc(Cl)c2)nc(NCc2ccccc2)n1,?,18µM*,31,0.83µM*,23*,?
CCn1c(CNC(=O)COc2ccc(C(C)C)cc2)nnc1SCC(=O)Nc1ccccc1F,-28%,-16%,-46,0%,10,·
Cc1ccc(CN2CCN(Cc3cccc4c3OCO4)CC2CCO)cc1 (centres undefined),9%[46.1 µM],?,-5,-27%,-3,?
COc1ccc(Cl)cc1NS(=O)(=O)c1cccc(C(=O)NC2CC2)c1,2%,-26%,·,·,·,·
CC(=O)c1cccc(OCC(O)CN2CCN(S(=O)(=O)c3c(F)cccc3F)CC2)c1 (centres undefined),·,·,-10,?,-4,?
O=C(COc1ccc(Cl)cc1Br)Nc1ccncc1,5%,?,47*,1%,58*,?
Cc1[nH]nc(-c2ccc(O)cc2O)c1-c1nc2ccccc2s1,?,?,12,28%,-6,23%
O=C1/C(=C/c2cccc(Cl)c2)SC(=S)N1CCC(=O)N1CCCCC1CCO (centres undefined),·,·,26,?,15,?
Cc1ccc(NC(=O)Nc2cc(S(=O)(=O)N(C)C)ccc2C)cc1,·,·,40,12%,2,-4%[5.75 µM]
CCn1c(SCC(=O)c2ccc(Cl)cc2)nnc1-c1cccs1,9%,-7%[46.1 µM],25,·,23,-12%
CCOc1ccc(S(=O)(=O)NCCc2cn3ccccc3n2)cc1,-2%,5%,-19,6%,-5,?
CCCc1c(C(=O)N/N=C/C(C)=C/c2ccccc2)nnn1-c1nonc1N,·,·,48,-26%,10,-18%
Cc1cc(C)cc(OCC(=O)Nc2ccc(F)cc2)c1,-9%,4%,36,?,14,-64%
Cc1ccc(C2=CC(=O)C[C@H](c3ccc(Cl)cc3)C2)cc1,·,·,·,-8%,·,0%
CC1CCN(Cc2c(C(=O)N/N=C/c3cc(Br)ccc3O)nnn2-c2nonc2N)CC1,?,2µM*,-3,?,-3,?
O=C(Cc1cccs1)NCc1cccc(Br)c1,·,·,66*,36%,29*,107%
O=C1/C(=C/c2ccccc2)Nc2ccccc21,-1%,-20%,23,?,0,3.7µM*
CCOC(=O)C1(Cc2ccc(OC)cc2)CCN(C(=O)CC2CCC(=O)N2)CC1 (centres undefined),6%,15%,12,-10%,12,?
O=[N+]([O-])c1ccc(O)c(C=NNc2ccc(S(=O)(=O)O)cc2)c1,2%[46.1 µM],22%[46.1 µM],·,·,·,·
SMILES,Lassa entry inh,MARV entry inh,Shiga inhibitor,Pf growth 48h,CHX counter,Pf growth 96h
O=c1cc(-c2ccc(Cl)cc2)[nH]c2ccccc12,·,·,21,1.5µM*,1,2.1µM*
Cc1ccc(N)c(N)c1,·,·,157*,28%,51*,93%
CCN(CC)C(=O)c1sc2c(c1C)c(=O)n(CCc1ccccc1)c(=O)n2Cc1cccc(Cl)c1,6.3µM*,·,·,·,·,·
C/C(=C\c1ccccc1)CN1CCN(C(C)C)C(CCO)C1 (centres undefined),10%[46.1 µM],-9%[46.1 µM],0,-3%,-3,?
O=S(=O)(CCSc1nc2ccccc2s1)c1nc2ccccc2s1,?,?,15,12µM*,14,37%
Cc1cc(Cl)c(S(=O)(=O)N2CCCC2)cc1OCC(=O)NC1CCCCC1,?,?,-13,·,-3,0.083µM*
CCc1ccc(OCCCC(=O)Nc2ccc(S(N)(=O)=O)cc2)cc1,-7%,13%[46.1 µM],-19,-23%,-3,90%
CCOc1ccc(-c2nnc(N3CCOCC3)c3ccccc23)cc1,·,·,-22,?,1,?
COc1cc(-c2nc(-c3ccc(NC(=O)c4ccc5c(c4)OCO5)cc3)no2)cc(OC)c1OC,-6%,?,68*,51%,40*,·
Cc1ccc(C(=O)NCCNC(=O)c2ccccn2)cc1,19%[46.1 µM],-14%[46.1 µM],-6,21%,1,13%
CCCCC(=O)NC(c1ccc(OC)c(OC)c1)c1c(O)ccc2ccccc12 (centres undefined),?,-20%,-20,?,-1,12µM*
O=C(CSc1nnc2ccccn12)Nc1ncc(Cl)cc1Cl,18%,0%,36,·,23*,82%
O=C(NCc1cccnc1)c1noc2c1CCCC2,38%[14.3 µM],7%,18,15%,-1,?
Cc1ccc(Oc2ccc(NC(=O)C3=CC=CN4CCS(=O)(=O)N=C34)cc2)cc1,·,·,·,-18%,·,?
N#Cc1cnc(SCC(=O)c2ccccc2)nc1N,7%,10%,18,10µM*,11,·
Cc1cc(C)c(C(=O)CSc2nnc(C)c(=O)[nH]2)cc1C,·,·,95*,1%,48*,-11%
CNc1oc(-c2ccccc2Cl)nc1C#N,23%,-3%,48,36%,17*,53%
Cc1ccc(S(=O)(=O)N2CCCCC2)cc1NC(=O)c1ccc2ccccc2n1,?,?,47*,-4%,46*,0%
Cc1ccc(/C=C/C2=Cc3c(sc(NC(=O)CSc4n[nH]c(N)n4)c3C#N)C(C)(C)C2)o1,·,·,11,?,-1,24%
Cc1ccc(OCn2c(=O)sc3ccccc32)cc1,10%,1%,65*,48%,47*,·
CC(C)(C)c1nnc(N/N=C/c2ccccc2O)n(N)c1=O,?,?,-2,3.3µM*,-3,?
CC1CCN(Cc2c(C(=O)O)nnn2-c2nonc2N)CC1,·,·,4,19%,-1,1.5µM*
CC1CCCN(C(=O)Cn2nnc(-c3ccc(F)cc3)n2)C1 (centres undefined),20%,19%[46.1 µM],-5,33%,13,21%
O=C(CSc1nc(-c2ccccc2)cc(=O)[nH]1)NCc1ccc2c(c1)OCO2,18%,-8%,-9,-14%,-1,8%
CCC(c1nnnn1Cc1ccco1)N(CCc1ccccc1)Cc1cc2cc(C)ccc2[nH]c1=O (centres undefined),?,?,-17,13µM*,-7,314%
O=C(COc1ccc(Br)cc1)Nc1ccc(C(=O)Nc2ccccc2C(=O)O)cc1,-1%,22%,22,1%,-4,-80%
O=C(/C=C/c1ccc2ccccc2n1)N1CCN(S(=O)(=O)c2ccccc2F)CC1,·,·,-5,?,-1,?
N#C/C(=C\c1ccc(C#N)cc1)C(=O)c1ccccc1,·,·,-7,?,-1,12%
COc1ccc(NC(=O)C(=O)NCC(c2ccco2)N2CCc3ccccc32)cc1 (centres undefined),?,?,·,-14%,·,15%
O=C1C2C3C=CC(C4CC34)C2C(=O)N1/N=C/c1ccc(-c2ccc([N+](=O)[O-])cc2)o1 (centres undefined),1%,-1%[46.1 µM],36,19%,-2,-12%
